# Biological target: MOBKL1B
# Experiment: pooled miR-30 sensor sort-seq; sequence = guide strand
# Details: shRNA
# Further: reference of the scale not given here.
row,Sequence,sensor-assay potency score (higher = more potent)
1,TTTAATATTAGTACCATCTGCC,0.311
2,TAATTCTTGAAGAGGTGCCAGC,-0.967
3,TTCATCATCAAGCTGATCTTGA,0.57
4,AAGAGTTTCATCATCAAGCTGA,0.471
5,TTTTGGTGCAGAACATTTGATT,-0.935
6,TTGAATGTTTTAGAAGAGCGGC,-0.634
7,TTTTAATATTAGTACCATCTGC,-0.715
8,TAAAAGAATAAAACCAATCTGA,-0.367
9,TTAATTCTTGAAGAGGTGCCAG,-0.419

# Biological target: MOCS3
# Experiment: as above
# Details: shRNA
row,Sequence,sensor-assay potency score (higher = more potent)
1,TTGCAAATCACATAAATGGGGA,-0.379
2,TTAGAAAGCATTTTGACTGGGG,0.772
3,TTGAGCTGCTGATAAGGACTGG,-0.00969
4,TTGGTCACTGTCTCCGCTGGGG,-0.474
5,TTTCTGTGAGTCATTTCCCAGT,-0.966
6,TTTGCAAATCACATAAATGGGG,-0.854
7,TTAAAGGGTCTAACTCTTGAGC,-0.607
8,TCAAAGAGCAACAAGCTGCCAC,-0.221
9,TAGCGCAGAATCTCATCTCGGG,-0.0421
10,TATTATGGCAATCCACATCTTT,-0.453
11,TAGTCGGTGACAGAAACACGCT,-0.908
12,AACAAGTGTATCTTTGAGGTAT,0.286

# Biological target: MOGAT1
# Experiment: as above
# Details: shRNA
row,Sequence,sensor-assay potency score (higher = more potent)
1,TAGGACACACTTTTCTTGGAAA,-0.902
2,TTGATCCAGCTGGATCTCCTGC,-0.998
3,TTCTAATCCATGATCCTTCAGG,-0.32
4,TAACTCCTCAATCTGCTCCTGG,-0.332
5,TTCTGAACAGTTCTAATCCATG,-1.47
6,TTGTACTGAAAAACTCCCCTGG,0.595
7,TTTCTTGGAAACTGAAACCAGC,-0.444
8,TTTAACAAATCCTTTCCGCTGG,-0.0523
9,TTACCATGTAGGACACACTTTT,-0.495
10,TATAGGTCTGATGTAACTCCTC,-0.267
11,TATAGTTGTGACTTGGATCCAA,0.757
12,ATGAATTGGAAAATAGTCCTTA,0.9

# Biological target: MON2
# Experiment: as above
# Details: shRNA
row,Sequence,sensor-assay potency score (higher = more potent)
1,TATTTGACCAACAAATTCCTTA,-0.301
2,TTCTTCAAGACTATTCTCCATT,-0.51
3,TTGAATAGAGAGATTATCTGGA,0.727
4,TAGTCGAAAACAAAGAACGATT,-1.16
5,TTGGACATCTCCTTTAACGGGT,-0.305
6,AAAAACAACAGTAACAACTTGT,0.77
7,TTGTTCTATAATATCTCTGTGT,-0.519
